# Measurements: ChEMBL document CHEMBL3988442, “University of Dundee, Small-Polar-MMV Screening Library” (2021)
# Target: T1, Methionyl-tRNA synthetase, putative (Leishmania donovani (strain BPK282A1)) (UniProt E9BF75)
# T1 sequence (whole entry): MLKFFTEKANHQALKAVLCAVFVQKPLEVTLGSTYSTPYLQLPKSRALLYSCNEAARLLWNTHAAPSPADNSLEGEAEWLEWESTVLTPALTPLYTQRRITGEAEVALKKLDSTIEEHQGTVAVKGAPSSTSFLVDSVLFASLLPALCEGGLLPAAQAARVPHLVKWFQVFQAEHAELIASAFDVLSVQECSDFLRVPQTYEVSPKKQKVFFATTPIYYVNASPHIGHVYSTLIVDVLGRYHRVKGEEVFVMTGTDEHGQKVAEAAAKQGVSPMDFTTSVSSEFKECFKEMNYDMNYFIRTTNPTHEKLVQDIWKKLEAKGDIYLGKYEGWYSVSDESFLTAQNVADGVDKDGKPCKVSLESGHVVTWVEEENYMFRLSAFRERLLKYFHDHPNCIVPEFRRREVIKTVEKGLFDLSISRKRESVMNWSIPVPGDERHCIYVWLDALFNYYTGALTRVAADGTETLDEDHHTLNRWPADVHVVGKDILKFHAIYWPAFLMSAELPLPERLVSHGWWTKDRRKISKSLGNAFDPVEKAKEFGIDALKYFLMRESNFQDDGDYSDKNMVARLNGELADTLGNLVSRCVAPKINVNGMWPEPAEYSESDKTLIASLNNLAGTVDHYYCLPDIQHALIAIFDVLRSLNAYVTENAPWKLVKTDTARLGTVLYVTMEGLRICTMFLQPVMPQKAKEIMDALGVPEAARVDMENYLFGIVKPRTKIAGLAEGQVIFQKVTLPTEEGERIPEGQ
# Test: Leishmania donovani Methionine tRNA synthetase (LdMetRS):v7. Dose response assay
# Assay type: functional
# Design: conc 80 nM, time 150 minutes
compound,measurement,setting,value
NC1CCN(C2CCN(c3ccc(-c4ccco4)cc3)CC2)CC1,PXC50,MAX_EFFECT 34.50087566,< 4
same,PXC50,MAX_EFFECT 44.89795918,< 4
same,PXC50,MAX_EFFECT 51.44927536,< 4
Cn1ncc2c(NCC3CCCO3)nc(Nc3ccc(F)c(F)c3)nc21 (stereo not drawn),PXC50,"BOTTOM 1.649824941, HILLSLOPE 0.742759749, MAX_EFFECT 82.45614035, TOP 99.7468185",4.96
same,PXC50,"BOTTOM 4.130822452, HILLSLOPE 0.904236715, MAX_EFFECT 86.03773585, TOP 94.6325805",4.99
same,PXC50,"BOTTOM 7.824180632, HILLSLOPE 1.170320257, MAX_EFFECT 82.95165394, TOP 90.00397209",4.93
Cc1nc(CN(C)CC2CCCN2c2cccnn2)nc2ccccc12 (stereo not drawn),PXC50,"BOTTOM 6.94309251, HILLSLOPE 1.363298468, MAX_EFFECT 83.49834983, TOP 100.0",4.46
same,PXC50,"BOTTOM 8.751319867, HILLSLOPE 2.615595336, MAX_EFFECT 78.85304659, TOP 100.0",4.21
same,PXC50,"BOTTOM -1.910835363, HILLSLOPE 2.399208882, MAX_EFFECT 79.71014493, TOP 90.01694606",4.37
Cc1sc(C)c(C(F)(F)F)c1CNCCCNc1cc(=O)c2ccccc2[nH]1,PXC50,"BOTTOM -1.155419978, HILLSLOPE 1.172834864, MAX_EFFECT 100.9302326, TOP 101.3032533",5.58
same,PXC50,"BOTTOM -1.471807315, HILLSLOPE 1.111829353, MAX_EFFECT 101.8648019, TOP 104.5162556",5.56
COCCNc1nc(C)nc2sc3c(c12)CCCC3,PXC50,MAX_EFFECT 3.174603175,< 4
same,PXC50,MAX_EFFECT 4.266666667,< 4
Cn1ncc2c(N3CCC[C@H]3CO)nc(Nc3ccc(F)c(F)c3)nc21,PXC50,"BOTTOM 3.354874327, HILLSLOPE 0.975942115, MAX_EFFECT 81.27853881, TOP 88.63537555",5.05
same,PXC50,"BOTTOM 5.651213015, HILLSLOPE 1.001049773, MAX_EFFECT 83.58490566, TOP 90.01230887",5.05
same,PXC50,"BOTTOM 9.222423555, HILLSLOPE 1.183933311, MAX_EFFECT 81.21442125, TOP 84.5225205",5.23
CN(C)c1nc2c(c(N3CCc4ccccc4C3)n1)CCNC2,PXC50,"BOTTOM 4.386431105, HILLSLOPE 1.427859325, MAX_EFFECT 80.85808581, TOP 100.0",4.37
same,PXC50,"BOTTOM 4.719660638, HILLSLOPE 1.487233723, MAX_EFFECT 73.91304348, TOP 100.0",4.28
same,PXC50,"BOTTOM 4.739489756, HILLSLOPE 1.201717489, MAX_EFFECT 56.63082437, TOP 100.0",4.07
OCCNc1nc(Nc2cccc(C(F)(F)F)c2)nc2ccsc12,PXC50,MAX_EFFECT 27.65957447,< 4
same,PXC50,MAX_EFFECT 37.44493392,< 4
same,PXC50,MAX_EFFECT 44.00826446,< 4
Cc1nc(N2CCC(N3CCSCC3)CC2)c2ccsc2n1,PXC50,MAX_EFFECT 8.29015544,< 4
same,PXC50,MAX_EFFECT 9.042553191,< 4
Cc1nc(Cc2ccc(F)cc2)cc(C2COCCN2)n1 (stereo not drawn),PXC50,"BOTTOM 2.29407011, HILLSLOPE 1.165905826, MAX_EFFECT 59.72222222, TOP 100.0",4.12
same,PXC50,"BOTTOM 7.218737982, HILLSLOPE 1.406075807, MAX_EFFECT 57.71812081, TOP 100.0",4.05
same,PXC50,MAX_EFFECT 41.7677643,< 4
Cc1nc(N2CCN(c3cnccn3)CC2)c2c3c(sc2n1)CCCC3,PXC50,MAX_EFFECT 22.45989305,< 4
same,PXC50,MAX_EFFECT 25.13661202,< 4
CN(C)CCNc1nc(Nc2ccc(F)c(F)c2)nc2c1cnn2C,PXC50,"BOTTOM 0.475518208, HILLSLOPE 0.90804468, MAX_EFFECT 68.49315068, TOP 100.0593914",4.37
same,PXC50,"BOTTOM 1.11826122, HILLSLOPE 1.149142478, MAX_EFFECT 65.47169811, TOP 85.8972695",4.44
same,PXC50,"BOTTOM 3.189178936, HILLSLOPE 1.201155954, MAX_EFFECT 69.44971537, TOP 84.11641449",4.53
Cn1ncc2c(NC3CCOCC3)nc(Nc3ccc(F)c(F)c3)nc21,PXC50,"BOTTOM 5.374646893, HILLSLOPE 1.78968519, MAX_EFFECT 52.27272727, TOP 55.59803221",4.65
same,PXC50,"BOTTOM 9.100238565, HILLSLOPE 1.237667708, MAX_EFFECT 69.82591876, TOP 73.93326352",5.4
same,PXC50,MAX_EFFECT 40.52863436,< 4
CNS(=O)(=O)CCNc1nc(NCCO)c2cnn(C)c2n1,PXC50,MAX_EFFECT 5.780346821,< 4
same,PXC50,MAX_EFFECT 6.392694064,< 4
same,PXC50,MAX_EFFECT 15.28301887,< 4
Cc1cnn(CCNCc2c(C)nn(CCO)c2C)c1,PXC50,MAX_EFFECT 2.721088435,< 4
same,PXC50,MAX_EFFECT 5.072463768,< 4
same,PXC50,MAX_EFFECT 8.23117338,< 4
Cn1ncc2c(NCCO)nc(Nc3cccc(S(N)(=O)=O)c3)nc21,PXC50,MAX_EFFECT 2.127659574,< 4
same,PXC50,MAX_EFFECT 6.392694064,< 4
same,PXC50,MAX_EFFECT 11.50943396,< 4
OCCCNc1nccc(Nc2cccc(C(F)(F)F)c2)n1,PXC50,MAX_EFFECT 6.834532374,< 4
same,PXC50,MAX_EFFECT 6.86695279,< 4
same,PXC50,MAX_EFFECT 9.976247031,< 4
Cc1cc(Nc2nc(NCCO)c3cnn(C)c3n2)cc(C(F)(F)F)c1,PXC50,MAX_EFFECT 17.18061674,< 4
same,PXC50,MAX_EFFECT 18.76208897,< 4
same,PXC50,MAX_EFFECT 22.9338843,< 4
Cn1ncc2c(NCCCO)nc(Nc3ccc(F)c(F)c3)nc21,PXC50,"BOTTOM 3.669470718, HILLSLOPE 1.210805745, MAX_EFFECT 80.79625293, TOP 84.65096449",5.1
same,PXC50,"BOTTOM -1.663315364, HILLSLOPE 0.981462858, MAX_EFFECT 92.22222222, TOP 100.0",4.94
same,PXC50,"BOTTOM -4.044672009, HILLSLOPE 0.90681659, MAX_EFFECT 92.93598234, TOP 107.9137749",4.87
COc1ccc(C)cc1CN1CCC(c2cc3ncccc3cn2)CC1,PXC50,"BOTTOM 4.302486836, HILLSLOPE 1.43779927, MAX_EFFECT 88.21490468, TOP 100.0",4.58
same,PXC50,"BOTTOM 8.282667515, HILLSLOPE 1.048150925, MAX_EFFECT 85.90604027, TOP 109.7015184",4.5
same,PXC50,"BOTTOM -10.94583239, HILLSLOPE 1.338598097, MAX_EFFECT 90.27777778, TOP 104.5409309",4.59
CNc1nc(Nc2ccc(F)c(F)c2)nc2c1cnn2C,PXC50,"BOTTOM 0.870209489, HILLSLOPE 0.808254997, MAX_EFFECT 89.4026975, TOP 100.0",5.22
same,PXC50,"BOTTOM 6.300791226, HILLSLOPE 0.864616698, MAX_EFFECT 89.69957082, TOP 97.1703974",5.16
same,PXC50,"BOTTOM -2.296989521, HILLSLOPE 0.747850258, MAX_EFFECT 89.3111639, TOP 97.09484857",5.35
NCC1Cc2cc(-c3nccc(N4CCC(O)CC4)n3)cc(F)c2O1 (stereo not drawn),PXC50,"BOTTOM 4.57074024, HILLSLOPE 1.301030074, MAX_EFFECT 74.63768116, TOP 104.4144526",4.29
same,PXC50,"BOTTOM 7.212229631, HILLSLOPE 1.389029539, MAX_EFFECT 78.85304659, TOP 100.0",4.36
same,PXC50,"BOTTOM 8.369250909, HILLSLOPE 1.751405643, MAX_EFFECT 88.77887789, TOP 100.0",4.37
Cn1ncc2c(NCCO)nc(Nc3ccccc3)nc21,PXC50,MAX_EFFECT 42.26415094,< 4
same,PXC50,MAX_EFFECT 47.32824427,< 4
same,PXC50,MAX_EFFECT 49.56140351,< 4
c1ccc(CNc2ncc(CN3CCCN4CCC[C@H]4C3)cn2)cc1,PXC50,"BOTTOM -0.610075864, HILLSLOPE 1.031656218, MAX_EFFECT 61.9047619, TOP 100.0",4.18
same,PXC50,"BOTTOM -1.183822823, HILLSLOPE 1.053099151, MAX_EFFECT 65.67425569, TOP 100.0",4.24
same,PXC50,MAX_EFFECT 60.86956522,< 4
